Assay results: PubChem BioAssay (EPA / NIEHS)
Some structures have more than one record in an assay (separate samples or runs), and their calls can disagree. Active and inactive are the calls of the source. The calls were made as follows: active = hit-call score of the fitted dose curve at least 0.9, where 1 is the maximum; inactive = score below 0.9.

Test: ATG_VDRE_CIS: Attagene CIS-FACTORIAL HepG2 Assay for human Vitamin D Receptor Element (VDRE) (AID 2282968)
Conditions: HepG2 VDRE cis-reporter transcription, actives raise or lower the signal
Experimental: ATG_CIS is a cell-based, multiplexed-readout assay that uses HepG2, a human liver cell line, with measurements taken at 24 hours after chemical dosing in a 24-well plate.ATG_VDRE_CIS is one of 52 assay component(s) measured or calculated from the ATG_CIS assay. It is designed to make measurements of mRNA induction, a form of inducible reporter, as detected with fluorescence intensity signals by Reverse transcription polymerase chain reaction (RT-PCR) and Capillary electrophoresis technology.Data from the assay component ATG_VDRE_CIS was analyzed into 1 assay endpoint. This assay endpoint, ATG_VDRE_CIS, was analyzed with bidirectional fitting relative to DMSO as the negative control and baseline of activity. Using a type of inducible reporter, measures of mRNA for gain or loss-of-signal activity can be used to understand the reporter gene at the transcription factor-level as they relate to the gene VDR. Furthermore, this assay endpoint can be referred to as a primary readout, because this assay has produced multiple assay endpoints where this one serves a reporter gene function. To generalize the intended target to other relatable targets, this assay endpoint is annotated to the nuclear receptor intended target family, where the subfamily is non-steroidal.
Human liver HepG2 cells are transiently transfected with multiple reporter transcription units (MRTUs) in 6-well plates using FuGene 6 reagent (Roche; 3 ml FuGene/1 mg DNA). The MRTU constructs are regulated by a cis-regulating element (promoter). […] A major difference between the CIS and TRANS system is that in CIS activities of endogenous TFs are measured, whereas the TRANS assay evaluates changes in activities of exogenous, chimeric NR-Gal4 proteins. […] At the end of 24 hour incubation, total RNA was isolated using TriZol reagent (Invitrogen). The isolated RNA is then reverse-transcribed using oligo(dT) primer and Mo-MLV reverse transcriptase (Invitrogen) with DNAse I (Ambion) treatment for 30 min. The one-tenth of the produced cDNA was amplified by PCR using Taq DNA polymerase (Invitrogen) and two reporter sequence-specific primers. The PCR products were fluorescently labeled by primer extension with 6-arboxyfluorescein (6-FAM) 5'-labeled reporter sequence-specific primer (2 min at 95 C, 20 s at 68 C and 10 min at 72 C) and these products were digested with 5U of HpaI (New England Biolabs) for 2h at 37 C. The fragments were purified using Qiaquick PCR columns (Qiagen), analyzed on an ABI 3130xL genetic analyzer (Applied Biosystems) with peak positions identified by using a set of X-rhodamine (ROX)-labeled MapMarker1000 molecular weight standards (BioVentures). The raw capillary electrophoresis data was processed using Attagraph software (Attagene).

SMILES	AC50	outcome
Oc1cc(Cl)ccc1Oc1ccc(Cl)cc1Cl	8.06 µM (active) [middle of 6 runs]	inactive
N#CN		inactive
CC(C)OC(=O)Nc1cccc(Cl)c1	50 µM (active)	
C[C@H]1[C@H](c2ccc(Cl)cc2)SC(=O)N1C(=O)NC1CCCCC1	13.7 µM (active)	
COP(=S)(OC)Oc1ccc([N+](=O)[O-])cc1		inactive
CCOCN(C(=O)CCl)c1c(C)cccc1CC		inactive
COC(=O)c1ccccc1CS(=O)(=O)NC(=O)Nc1nc(OC)cc(OC)n1		inactive
COC(=O)c1ccccc1S(=O)(=O)NC(=O)Nc1nc(C)nc(OC)n1		inactive
O=S(=O)(O)C(F)(F)C(F)(F)C(F)(F)C(F)(F)C(F)(F)C(F)(F)C(F)(F)C(F)(F)F		inactive
O=C(O)COc1ccc(Cl)cc1Cl		inactive
O=C1c2ccccc2C(=O)N1SC(Cl)(Cl)Cl		inactive
CN1CSC(=S)N(C)C1	78.3 µM (active)	
O=C(Nc1ccccc1)Nc1cnns1	50 µM (active)	
CC1(c2ccc(Oc3ccccc3)cc2)OC(=O)N(Nc2ccccc2)C1=O (stereo not given)	2.16 µM (active)	
CNC(=O)/C=C(\C)OP(=O)(OC)OC		inactive
O=C(NC(=O)c1c(F)cccc1F)Nc1ccc(OC(F)(F)C(F)OC(F)(F)F)c(Cl)c1 (stereo not given)		inactive
CC(C)(C)C(O)/C(=C\c1ccc(Cl)cc1Cl)n1cncn1 (stereo not given)		inactive
Cc1cc(C)nc(NC(=O)NS(=O)(=O)c2ccccc2C(=O)OC2COC2)n1	50 µM (active)	
CNC(=O)CSP(=S)(OC)OC		inactive
CNC(=O)Oc1cccc(N=CN(C)C)c1	82.3 µM (active)	

SMILES	AC50	outcome
CCc1ccc(C(=O)NN(C(=O)c2cc(C)cc(C)c2)C(C)(C)C)cc1	9.51 µM (active)	
[2H]C1([2H])[n+]2ccccc2-c2cccc[n+]2C1([2H])[2H]		inactive
COc1nn(CSP(=S)(OC)OC)c(=O)s1	50 µM (active)	
CCCN(CCC)c1c([N+](=O)[O-])cc(C(F)(F)F)cc1[N+](=O)[O-]	13.4 µM (active)	
O=[N+]([O-])c1c(Cl)c(Cl)c(Cl)c(Cl)c1Cl	50 µM (active)	
CC[C@H](C)[C@H]1O[C@]2(C=C[C@@H]1C)C[C@@H]1C[C@@H](C/C=C(\C)[C@@H](O[C@H]3C[C@H](OC)[C@@H](O[C@H]4C[C@H](OC)[C@@H](O)[C@H](C)O4)[C@H](C)O3)[C@@H](C)/C=C/C=C3\CO[C@@H]4[C@H](O)C(C)=C[C@@H](C(=O)O1)[C@]34O)O2 (tested in a mixture with another compound)		inactive
Clc1ccccc1-c1nnc(-c2ccccc2Cl)nn1		inactive
CCOC1Oc2ccc(OS(C)(=O)=O)cc2C1(C)C (stereo not given)	25.7 µM (active)	
O=S1OCC2C(CO1)C1(Cl)C(Cl)=C(Cl)C2(Cl)C1(Cl)Cl (stereo not given)		inactive
CC(C)(C)C(O)C(Oc1ccc(Cl)cc1)n1cncn1 (stereo not given)		inactive
CNC(=O)Oc1ccccc1OC(C)C		inactive
CCOc1nc(NC)nc(NC(=O)NS(=O)(=O)c2ccccc2C(=O)OC)n1		inactive
COP(=S)(OC)Oc1ccc(SC)c(C)c1	25.7 µM (active)	
CCN(CC)C(=O)SCc1ccc(Cl)cc1	24.8 µM (active)	
CCC(C)Nc1c([N+](=O)[O-])cc(C(C)(C)C)cc1[N+](=O)[O-] (stereo not given)	19.2 µM (active)	
OCCOc1ccccc1		inactive
CCC(C)(C)C(=O)OC1=C(c2ccc(Cl)cc2Cl)C(=O)OC12CCCCC2		inactive
CC1(C)C(C=C(Cl)Cl)C1C(=O)OC(C#N)c1ccc(F)c(Oc2ccccc2)c1 (stereo not given)	8.85 µM (active)	
N#Cc1c(Cl)c(Cl)c(Cl)c(C#N)c1Cl	0.267 µM (active)	
